Source: PubChem BioAssay (NCATS)
Records with an inconclusive call do not appear. Calls of active or inactive are those of the source. The call rests on the fitted dose curve; in most records, active means well fitted curve in the direction sought with a large enough effect; inconclusive means small, poorly fitted or top-dose-only effect, or another doubt; inactive means no such curve, though single readings can be large; an effect the other way counts as inactive or inconclusive.

How the values were obtained:
WaGa = experiment: qHTS assay to identify novel small-molecules to repurpose for Merkel cell carcinoma treatment (AID 1296009); conditions: MCC and control cell lines, CellTiter-Glo viability, 72 h; series mostly up to 46 µM; further: nearly all actives have a fitted effect of over 60% in size; further: potency means the concentration at half of the fitted maximal effect
Procedure, shortened: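 Cells were incubated with compound for 72 hr at 37 degree celsius before CellTiter-Glo addition. Luminescence was normalized with no-cell wells as full cytotoxicity and DMSO as baseline.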

C33A = experiment: Primary qHTS to identify gynecologic anti-cancer compounds using libraries of approved drugs and bioactive compounds (AID 1345084); conditions: Gynecologic cancer cell panel viability, ATPlite luminescence, 48 h; series mostly up to 57.5 µM; further: nearly all actives have a fitted effect of over 55% in size; further: potency means the concentration at half of the fitted maximal effect
Procedure, shortened: (§1)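 Five-point cytotoxicity, 48 h drug exposure at 37 C, 5% CO2, on cells seeded 16 h beforehand. ATP content read by ATPlite luminescence.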

HeLa = experiment: as above; conditions: Gynecologic cancer cell panel viability, ATPlite luminescence, 48 h; series mostly up to 57.5 µM
Procedure, shortened: as §1

Hek293T = experiment: as above; conditions: Gynecologic cancer cell panel viability, ATPlite luminescence, 48 h, control line for the selectivity index; series mostly up to 57.5 µM
Procedure, shortened: as §1

JEG-3 = experiment: as above; conditions: Gynecologic cancer cell panel viability, ATPlite luminescence, 48 h; series mostly up to 57.5 µM
Procedure, shortened: as §1

Tov-21-G = experiment: as above; conditions: Gynecologic cancer cell panel viability, ATPlite luminescence, 48 h; series mostly up to 57.5 µM
Procedure, shortened: as §1

Tov112D = experiment: as above; conditions: Gynecologic cancer cell panel viability, ATPlite luminescence, 48 h; series mostly up to 57.5 µM
Procedure, shortened: as §1

[1] = qHTS assay to identify inhibitors of the type 1 interferon - major histocompatibility complex class I in skeletal muscle: Counter screen cell viability and HiBit confirmation (AID 1347412); conditions: iHSKM muscle cells + IFN-b, HiBiT or CellTiter-Glo, 24 h; Potency: HiBiT; Viability, at 45.9 µM (top of the series); further: nearly all actives have a fitted effect of over 60% in size; further: potency means the concentration at half of the fitted maximal effect
Procedure, shortened: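 CRISPR HLA-B*08:01-HiBit immortalized human myoblasts (C25cl48) stimulated with 4 ng/ml IFN-beta and compounds (12-point 1:3, top 46 uM final) for 24 h at 37 C. Duplicate plates read by HiBit lytic luminescence or CellTiter Glo ATP.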

[2] = Drug repurposing screens with cells derived from glioblastoma tumor samples (AID 1345199); conditions: GBM patient neurospheres viability, ATP luminescence, 48 h; Potency: tumour line A; series mostly up to 46.1 µM; further: nearly all actives have a fitted effect of over 40% in size
Procedure, shortened: (§2)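 Four patient lines of CD133+ GBM neurospheres were screened at several concentrations; hits were retested in those lines plus three slower-growing GBM lines, using 48-hour treatment and ATP-based viability.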

astro = experiment: as above; conditions: viability, ATP luminescence, 48 h; series mostly up to 45.9 µM
Procedure, shortened: as §2

CASKI = experiment: Primary qHTS to identify gynecologic anti-cancer compounds using libraries of approved drugs and bioactive compounds (AID 1345084); conditions: Gynecologic cancer cell panel viability, ATPlite luminescence, 48 h; series mostly up to 57.5 µM; further: nearly all actives have a fitted effect of over 55% in size; further: potency means the concentration at half of the fitted maximal effect
Procedure, shortened: as §1

Es-2 = experiment: as above; conditions: Gynecologic cancer cell panel viability, ATPlite luminescence, 48 h; series mostly up to 57.5 µM
Procedure, shortened: as §1

OV90 = experiment: as above; conditions: Gynecologic cancer cell panel viability, ATPlite luminescence, 48 h; series mostly up to 57.5 µM
Procedure, shortened: as §1

PA-1 = experiment: as above; conditions: Gynecologic cancer cell panel viability, ATPlite luminescence, 48 h; series mostly up to 57.5 µM
Procedure, shortened: as §1

SKOV3 = experiment: as above; conditions: Gynecologic cancer cell panel viability, ATPlite luminescence, 48 h; series mostly up to 57.5 µM
Procedure, shortened: as §1

Measured: Potency

CC(C)(N)c1ccc(-c2nc3ccccc3nc2-c2ccccc2)cc1
active: WaGa 18.7 µM
inactive: C33A | HeLa | Hek293T | JEG-3 | Tov-21-G | Tov112D | [1]

O=C(O)C(=O)Nc1cccc(C2=NN=N[N]2)c1
inactive: WaGa | [2] | astro

c1ccc2c(Oc3nc(Nc4ccc(N5CCOCC5)cc4)c4ncn(C5CCCCC5)c4n3)cccc2c1
not listed: [1] | [2] | astro
inactive: all other assays above

CCn1c(=O)c2c(nc(C=Cc3ccc(OC)c(OC)c3)n2C)n(CC)c1=O
not listed: [1] | [2] | astro
inactive: all other assays above

CCCCC(=O)O[C@]1(C(=O)CO)[C@@H](C)C[C@H]2[C@@H]3CCC4=CC(=O)C=C[C@]4(C)[C@@]3(F)[C@@H](O)C[C@@]21C
not listed: [2] | astro | SKOV3
inactive: all other assays above

Nc1ccn(C[C@@H](CO)OCP(=O)(O)O)c(=O)n1
inactive: WaGa | [2] | astro

CC1=C(C(=O)Nc2cc3cn[nH]c3cc2F)C(c2ccc(Cl)cc2F)N=C(c2ccnc(Cl)c2)N1 (configuration not stated)
active: WaGa 10.5 µM
not listed: C33A | HeLa | [1] | [2] | astro
inactive: all other assays above

Cc1cn([C@@H]2O[C@H](CO)[C@@H](O)[C@H]2F)c(=O)[nH]c1=O
not listed: [1] | [2] | astro
inactive: all other assays above

C[C@H]1C[C@H]2[C@@H]3CCC4=CC(=O)C=C[C@]4(C)[C@@H]3C(=O)C[C@]2(C)[C@@]1(O)C(=O)CO
inactive: WaGa | [2] | astro

C[C@H]1[C@@H](OC(=O)CCC(=O)O)O[C@@H]2O[C@@]3(C)CC[C@@H]4[C@H](C)CC[C@@H]1[C@@]24OO3
active: WaGa 6.62 µM
inactive: CASKI | OV90 | SKOV3

CC(C)n1cnc2c(NCCc3ccc(O)cc3)nc(-c3csc4ccccc34)nc21
not listed: [1] | [2] | astro | SKOV3
inactive: all other assays above

N[C@H]1CN(c2c(F)cc3c(=O)c(C(=O)O)cn(C4C[C@@H]4F)c3c2Cl)CC12CC2 (some centres not stated)
not listed: C33A | [1]
inactive: all other assays above

CC1(C)O[C@@H]2C[C@H]3[C@@H]4CCC5=CC(=O)C=C[C@]5(C)[C@@H]4[C@@H](O)C[C@]3(C)[C@]2(C(=O)CO)O1
not listed: [1] | [2] | astro
inactive: all other assays above

CCOC(=O)[C@@H](N)Cc1ccc(-c2cc(O[C@H](c3ccc(Cl)cc3-n3ccc(C)n3)C(F)(F)F)nc(N)n2)cc1
active: [1] 19.8 µM
not listed: [2] | astro
inactive: all other assays above

Cn1cnc2c(F)c(Nc3ccc(Br)cc3F)c(C(=O)NOCCO)cc21
inactive: WaGa | C33A | CASKI | HeLa | Hek293T | JEG-3 | SKOV3 | Tov112D
active: OV90 0.224 µM

CCC[C@H]1C[C@H](C(=O)N[C@@H]([C@@H]2O[C@@H](SC)[C@@H](O)[C@@H](O)[C@@H]2O)[C@H](C)Cl)N(C)C1
not listed: Tov-21-G | [1] | [2] | astro | SKOV3
inactive: all other assays above
